The whole screen tested about 5,500 compounds, of which about 2,000 (36%) were called active. Inconclusive results (about 18%) are left out. No stated cut-off is given here; in the data, active means normalized growth mostly below about 0.91 (no sharp cut-off); inconclusive means no clear call, values can overlap the other calls; inactive means mostly above about 0.92. This is one part of the list.
Test: chemical genetic growth profiling, strain panel (AID 1159580);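 further: tested at 20 µM; growth read once vehicle control cultures reached saturation at 30 °C; 1 = growth at the plate median or of vehicle wells; lower values mean less growth of the strain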
Conditions: S. cerevisiae deletion strains, growth OD

Measured: normalized growth

Cc1cc(=O)oc2cc(O)cc(O)c12
inactive: locus YAL021C, strain ccr4, hits give low values 0.968 | locus YAL026C, strain drs2, hits give low values 0.96 | locus YAL030W, strain snc1, hits give low values 0.952 | locus YBL061C, strain skt5, hits give low values 0.958 | locus YBR009C, strain hhf1, hits give low values 0.949 | locus YBR023C, strain chs3, hits give low values 0.949 | locus YBR171W, strain sec66, hits give low values 0.965 | locus YBR231C, strain swc5, hits give low values 0.975 | locus YBR279W, strain paf1, hits give low values 0.969 | locus YCL011C, strain gbp2, hits give low values 0.95 | locus YCL016C, strain dcc1, hits give low values 0.966 | locus YCL061C, strain MRC1, hits give low values 0.983 | locus YCL069W, strain vba3, hits give low values 0.965 | locus YCR088W, strain abp1, hits give low values 0.958 | locus YDL005C, strain med2, hits give low values 0.961 | locus YDL040C, strain nat1, hits give low values 0.958 | locus YDR001C, strain nth1, hits give low values 0.957 | locus YDR069C, strain doa4, hits give low values 0.941 | locus YDR137W, strain rgp1, hits give low values 0.962 | locus YDR159W, strain sac3, hits give low values 0.932 | locus YDR195W, strain ref2 0.925 | locus YDR297W, strain sur2, hits give low values 0.96 | locus YDR334W, strain swr1, hits give low values 0.948 | locus YDR335W, strain msn5, hits give low values 0.978 | locus YDR392W, strain spt3, hits give low values 0.938 | locus YEL003W, strain gim4, hits give low values 0.978 | locus YEL037C, strain rad23, hits give low values 0.929 | locus YEL061C, strain CIN8 (second series), hits give low values 0.951 | locus YER015W, strain faa2, hits give low values 0.998 | locus YER016W, strain bim1, hits give low values 0.965 | locus YER111C, strain swi4, hits give low values 0.949 | locus YER155C, strain BEM2 (second series), hits give low values 0.932 | locus YFR010W, strain ubp6, hits give low values 0.943 | locus YGL167C, strain pmr1, hits give low values 0.943 | locus YGL173C, strain kem1, hits give low values 0.97 | locus YGL227W, strain vid30, hits give low values 0.95 | locus YGL240W, strain doc1, hits give low values 0.971 | locus YGL253W, strain hxk2, hits give low values 0.995 | locus YHR013C, strain ard1, hits give low values 0.948 | locus YHR027C, strain rpn1, hits give low values 0.964 | locus YHR142W, strain chs7, hits give low values 0.94 | locus YJL092W, strain hpr5, hits give low values 0.969 | locus YJL095W, strain BCK1 (second series), hits give low values 0.974 | locus YJL115W, strain asf1, hits give low values 0.958 | locus YJL129C, strain trk1, hits give low values 0.946 | locus YJL154C, strain vps35, hits give low values 0.971 | locus YJL164C, strain tpk1, hits give low values 0.978 | locus YJL166W, strain qcr8, hits give low values 0.983 | locus YJL187C, strain SWE1, hits give low values 0.968 | locus YKL160W, strain elf1, hits give low values 0.981 | locus YKR026C, strain gcn3, hits give low values 0.944 | locus YKR091W, strain srl3, hits give low values 0.962 | locus YLL001W, strain dnm1, hits give low values 0.948 | locus YLL026W, hits give low values 0.97 | locus YLL041C, strain sdh2, hits give low values 0.977 | locus YLR027C, strain aat2, hits give low values 0.945 | locus YLR221C, strain rsa3, hits give low values 0.977 | locus YLR258W, strain gsy2, hits give low values 0.966 | locus YLR262C, strain YPT6 (second series), hits give low values 0.977 | locus YLR320W, strain mms22, hits give low values 0.962 | locus YLR342W, strain FKS1, hits give low values 0.958 | locus YLR357W, strain rsc2, hits give low values 0.939 | locus YLR370C, strain arc18, hits give low values 0.932 | locus YLR384C, strain iki3, hits give low values 0.957 | locus YML120C, strain ndi1, hits give low values 0.954 | locus YMR058W, strain fet3, hits give low values 0.967 | locus YMR125W, strain sto1, hits give low values 0.935 | locus YMR129W, hits give low values 0.969 | locus YMR205C, strain PFK2, hits give low values 0.932 | locus YMR231W, strain pep5, hits give low values 1 | locus YNL071W, strain lat1, hits give low values 0.972 | locus YNL209W, strain ssb2, hits give low values 0.965 | locus YNL248C, strain rpa49, hits give low values 0.996 | locus YNL322C, strain KRE1 (second series), hits give low values 0.95 | locus YNR049C, strain mso1, hits give low values 0.954 | locus YOR001W, strain rrp6, hits give low values 0.979 | locus YOR070C, strain gyp1, hits give low values 0.973 | locus YOR080W, strain dia2, hits give low values 0.965 | locus YOR083W, strain WHI5, hits give low values 0.988 | locus YOR106W, strain vam3, hits give low values 0.964 | locus YOR265W, strain rbl2, hits give low values 0.976 | locus YOR270C, strain vph1, hits give low values 0.894 | locus YOR290C, strain snf2, hits give low values 0.939 | locus YPL051W, strain arl3, hits give low values 0.982 | locus YPL078C, strain atp4, hits give low values 0.969 | locus YPL106C, strain sse1, hits give low values 0.927 | locus YPL240C, strain hsp82, hits give low values 0.985

Source: PubChem BioAssay AID1159580 (chemical genetic matrix, 2015)
